HGIII-sPLA2 inh: human group III sPLA2 inhibitors, primary screen, biochemical, QFRET, BODIPY PC-A2 liposome substrate | hit rate 0.56% among 370,000 | QFRET BODIPY PC-A2 liposome hydrolysis, fluorescence | inhibition, % at 12.2 µM;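 active means inhibition above mean plus 3 SD of compounds lying within the high and low control bounds, cut at about 19% in these data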;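 further: 0% = median of test compound wells and 100% = no enzyme DMSO wells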
Target sequence (Q9NZ20 whole entry, looked up): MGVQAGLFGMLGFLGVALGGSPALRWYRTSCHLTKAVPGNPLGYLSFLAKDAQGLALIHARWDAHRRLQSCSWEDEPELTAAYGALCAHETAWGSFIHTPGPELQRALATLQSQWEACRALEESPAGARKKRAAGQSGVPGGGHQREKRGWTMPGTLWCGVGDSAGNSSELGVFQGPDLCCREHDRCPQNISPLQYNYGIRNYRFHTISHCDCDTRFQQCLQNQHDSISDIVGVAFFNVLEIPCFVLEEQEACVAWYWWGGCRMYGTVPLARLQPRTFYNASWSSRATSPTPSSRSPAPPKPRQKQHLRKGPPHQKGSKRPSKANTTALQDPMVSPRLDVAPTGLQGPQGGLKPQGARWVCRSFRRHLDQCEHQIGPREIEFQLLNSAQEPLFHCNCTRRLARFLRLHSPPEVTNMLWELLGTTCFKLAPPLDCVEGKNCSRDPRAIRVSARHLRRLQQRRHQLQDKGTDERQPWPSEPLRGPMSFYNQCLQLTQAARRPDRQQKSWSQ
Cardio protect: cardioprotection against H2O2-induced cell death, primary screen, uHTS, H9c2 cells, ATPLite luminescence; H9c2 cardiomyocytes, H2O2 injury protection, 2 h; protection from H2O2 cell death, % at 20 µM; hit rate 0.63% among 360,000; AID 588492, 2011;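 active means compounds giving at least 50% protection of heart cells from peroxide-induced death in the single-dose screen, raw or plate-pattern-corrected value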;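 further: 0% = DMSO wells with peroxide and 100% = DMSO wells without peroxide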
DAGLB inh: DAGLB lipase inhibitors, primary screen, biochemical, fluorescence, HTS. HEK293T DAGLB membrane lysate, EnzChek fluorogenic substrate. hit rate 0.059% among 340,000. AID 504411, 2011. inhibition, % at 5.17 µM; in the data active means inhibition above about 34%;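 further: 0% = enzyme with vehicle and 100% = wells lacking enzyme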
Rtt109 Vps75: inhibitors of C. albicans Rtt109/Vps75 HAT, primary screen, biochemical, ThioGlo CoA-SH fluorescence, plate reader; inhibition, % at 34.9 µM; hit rate 0.16% among 330,000; purified Rtt109/Vps75, 4 h;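 active means inhibition of at least 50% in every replicate; inconclusive means best replicate reaches 50% inhibition but some replicates fall short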
ABHD5-PLIN5 inh: ABHD5-PLIN5 interaction inhibitors, primary screen, cell lysate, split luciferase complementation, luminescence; Perilipin-5 (Homo sapiens) + 1-acylglycerol-3-phosphate O-acyltransferase ABHD5 (Homo …; Split G. princeps luciferase complementation, 4 h; inhibition, % at 4 µM; hit rate 0.78% among 360,000; AID 602281, 2012;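 active means inhibition above the mean inhibition across every tested compound plus 3 SD, cut at about 22% in these data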;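 further: 0% = DMSO only wells and the 100% control is not disclosed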
Myeloid diff 2: induction of myeloid progenitor differentiation, primary screen, cell-based, flow cytometry, MLPCN library; ER-HoxA9 myeloid progenitors, lysozyme-GFP differentiation; calls only at 10 µM; hit rate 1% among 360,000;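 active means normalized GFP-positive differentiation at or above the plate's own cutoff, the solvent-only control mean plus 3 SD; inconclusive means no clear call, values can overlap the other calls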;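 further: cells exposed to compound for four days before flow analysis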
Active calls of the source: *; i = inactive; ? = inconclusive; nt = no result shown; + = active, no number. Sampled rows, rich in hits. Any-hit rate of the full collection: about 2.9%.

SMILES | HGIII-sPLA2 inh | Cardio protect | DAGLB inh | Rtt109 Vps75 | ABHD5-PLIN5 inh | Myeloid diff 2
COc1cc(/C=C/c2nc3ccccc3c(=O)n2-c2ccccc2O)ccc1O | -33.9 | 50.0* | 0.7 | 4.8 | 3.7 | i
CNC(=O)Oc1cc2c(cc1C(C)(C)C)CCC2 | 1.5 | -3.3 | -4.3 | -2.7 | -10.7 | i
CC(C)N1CC=C(c2c[nH]c3ccccc23)CC1 | -1.0 | -1.3 | -1.2 | -5.8 | 2.9 | +
CN1CCN(c2nc3ccccn3c(=O)c2C=C2C(=O)N(C)C(=O)N(C)C2=O)CC1 | nt | 3.8 | 2.3 | 0.4 | 23.0* | i
CN(CC1COc2ccccc2O1)c1nc(-c2cccnc2)nc2ccccc12 (stereo not given) | -2.9 | 90.4* | -3.5 | -1.1 | -0.8 | i
CCN(CC)C(=O)c1ccc2c(c1)C1C(Cl)C(Sc3ccccc3[N+](=O)[O-])CC1C(C(=O)O)N2 (stereo not given) | nt | 12.5 | 22.0 | nt | 23.0* | i
COC(=O)C1=C(c2ccc(F)cc2OCc2ccccc2)C[C@@H]2CC[C@H]1N2C(=O)NCc1ccc(C(F)(F)F)cc1 | -11.5 | -0.3 | -16.4 | 4.8 | -6.6 | i
CCOP(=O)(OCC)C(NC(=O)C(Cl)Cl)C(Cl)(Cl)Cl (stereo not given) | 10.8 | -1.6 | -1.4 | -4.7 | -8.6 | i
Cc1oc(-c2ccccc2Cl)nc1CN1C(=O)CN=C(c2ccccc2)c2ccccc21 | -2.2 | -12.7 | -9.7 | 12.5 | 9.5 | i
C=CCCC[C@@H]1OC(=O)CNC(=O)C([C@@H](C)CC)NC(=O)[C@@H]2CCCN2C(=O)C([C@@H](C)CC)OC(=O)[C@H](Cc2ccccc2)N(C)C(=O)[C@H](C(C)C)NC(=O)C1(C)C (stereo not given in full) | -12.2 | -6.0 | nt | nt | 22.4* | i
O=C1NC(=S)NC(=O)C1=Cc1ccc(OCc2ccccc2)cc1 | -1.0 | -3.7 | -3.9 | -4.1 | -7.3 | i
O=C1NC(=O)C(=Cc2cc3c(cc2[N+](=O)[O-])OCO3)C(=O)N1 | -1.0 | 6.1 | 3.8 | 73.6* | 21.2 | i
CN1C(=O)C(=Cc2ccc(N3CCCCCC3)o2)C(=O)N(C)C1=S | 0.4 | -28.4 | 0.8 | 10.7 | -0.1 | +
O=C1CN=C(c2ccc(Cl)cc2)c2oc3ccccc3c2N1 | 0.8 | -4.0 | nt | nt | 3.3 | i
O=c1[nH]c(CN2CC=C(c3ccccc3)CC2)nc2scc(-c3ccccc3)c12 | -29.1 | 3.0 | 2.8 | 14.5 | -0.9 | +
O=[N+]([O-])c1ccc(N2CCCCCC2)c2nonc12 | -163.8 | -5.3 | -60.2 | -12.3 | 7.5 | i
C=CC1C[N+]2(C)CCC1CC2C(O)c1ccnc2ccccc12 (stereo not given) | 6.5 | nt | nt | nt | nt | nt
Nc1ccc2ccc3cccc[n+]3c2c1 | -180.5 | 4.0 | -84.3 | 0.5 | -0.5 | +
CCCCn1c(NC(=O)c2ccc(Br)o2)c(C(=O)OCC)c2nc3ccccc3nc21 | -12.3 | -3.4 | -2.2 | -90.0 | -29.3 | +
CCOC(=O)CNC(=O)N1Cc2ccccc2-n2nncc2C1 | 13.9 | 1.7 | -2.7 | nt | 3.2 | +
COC(=O)C1=C(c2ccc(F)cc2OCc2ccccc2)C[C@@H]2CC[C@H]1N2C(=O)NCc1cccc(F)c1 | -13.9 | 1.3 | -13.9 | 13.1 | -8.4 | i
COc1ccc2nc(/N=C/c3c(O)n(-c4cccc(Cl)c4)c(=O)[nH]c3=O)sc2c1 | -12.6 | -7.1 | -1.9 | 1.1 | 22.9* | i
CC(C)(C)n1nnnc1C1CN=C(c2ccccc2)c2cc(Cl)ccc2N1 (stereo not given) | -6.9 | nt | nt | nt | nt | nt
CCCN(CC#CCOc1ccc(OC)cc1)CCC | -2.3 | -3.2 | -3.8 | 10.3 | -0.7 | i
Cc1ccc(S(=O)(=O)N2Cc3cnnn3-c3ccccc3C2C#N)cc1 (stereo not given) | 8.4 | 4.3 | 0.3 | 0.6 | -0.8 | +
SMILES | HGIII-sPLA2 inh | Cardio protect | DAGLB inh | Rtt109 Vps75 | ABHD5-PLIN5 inh | Myeloid diff 2
Cc1ccc2c(c1)C1C[N+](C)(CC(=O)c3ccc(Cl)cc3Cl)CCC1N2C(=O)c1ccc(F)cc1 (stereo not given) | 19.2 | -4.0 | 1.4 | 56.6* | 2.2 | i
O=C1NCN(c2ccccc2)C12CCN(C(c1nnnn1-c1ccc3c(c1)OCCO3)C1CC1)CC2 (stereo not given) | -1.2 | 11.2 | nt | nt | -1.0 | i
Cc1cc2c(C(F)(F)F)cc(=O)oc2c2c1NCCC2 | 1.7 | -5.5 | -13.3 | -2.7 | 0.6 | i
C1=C(c2c[nH]c3ccccc23)CCNC1 | -1.6 | nt | nt | nt | nt | nt
COCCNC(=O)Cn1cc(C(=O)c2ccccc2F)c2ccccc21 | -1.2 | 10.9 | -1.5 | 0.8 | 1.5 | i
CCC(C)C1NC(=O)C2CCCN2C(=O)C(CC(C)C)OC(=O)CCNC(=O)C(C)N(C)C(=O)C(C(C)C)N(C)C1=O (stereo not given) | -2.4 | 26.2 | -1.1 | 2.0 | -4.9 | nt
C[C@]12CCC3C(CC[C@H]4C[C@H](O)CC[C@]34C)C1C[C@@H](O)[C@@H]2O (stereo not given in full) | -1.4 | -2.5 | -2.4 | -4.1 | -2.5 | i
CCN(CC)C(=O)c1ccc(NC(=O)c2cc(S(=O)(=O)N3CCCCCC3)ccc2OC)cc1 | -4.9 | -3.9 | -2.0 | 11.8 | 6.6 | i
CN1C(=O)N(C)C(=O)C(CCc2ccncc2)(Cc2ccc3c(c2)OCO3)C1=O | -1.4 | 4.3 | -1.2 | -12.1 | 2.9 | i
CC(=O)OC1C(O)C2=C3C4(C)C1C(C)(C)C(=O)CC4C3(O)C(OC(C)=O)C1(CC1C)C2=O (stereo not given) | 6.8 | nt | nt | nt | 22.3* | i
COc1cc(/C=C/c2nc3ccccc3c(=O)n2-c2cccc(O)c2)ccc1O | -52.8 | 43.4 | -0.6 | -3.4 | 5.5 | +
C=CCn1c(O)c(C(CC)=Nc2cccc(C(=O)O)c2)c(=O)[nH]c1=O | 13.8 | -6.4 | 1.3 | 1.8 | 5.9 | i
CCc1ccc(NC(=O)C(C)OC(=O)c2c(C)nn(Cc3ccccc3)c2Cl)cc1 (stereo not given) | -6.0 | -4.1 | -20.1 | nt | -7.6 | i
O=C(O)c1nn(Cc2ccc(Cl)cc2)c2ccccc12 | 10.6 | 4.1 | 1.5 | nt | 3.0 | +
CCOc1ccc2[nH]c(=O)c(CN(CCO)C3(c4nnnn4C4CCCCC4)CCCCC3)cc2c1 | -5.7 | 78.5* | 0.2 | 10.6 | -6.0 | i
O=C1/C(=C/c2ccccc2)C[C@@]2(O)[C@H]3Cc4ccc(O)c5c4[C@@]2(CCN3CC2CC2)C1O5 (stereo not given in full) | nt | -5.3 | 2.4 | 8.6 | 65.2* | nt
CC1=NN(Cc2c[nH]c3ccccc23)C(C)(C)C1 | -53.0 | 0.9 | -1.8 | 8.6 | 1.3 | i
